The values below come from PubChem BioAssay (NCI).

Experiment in all cases: NCI-60 one-dose screen, 48 h (100 = growth as untreated, 0 = no growth, -100 = all killed)
Holding throughout (settings): 10 µM unless noted

The subject of assay [1] is NCI-H23 lung.
The test system of assay [2] is NCI-H226 lung.
Assay [3] deals with NCI-H322M lung.
In assay [4] the test system is HOP-62 NSCLC.
For assay [5], the system named is NCI-H460 lung.
Assay [6] relates to HOP-92 NSCLC.
In assay [7] the test system is NCI-H522 lung.
In assay [8] the test system is A549/ATCC NSCLC.
For assay [9], the system named is 786-0 renal.
The test system of assay [10] is COLO 205 colon.
Assay [11] has as its system DU-145 prostate.
Assay [12] has as its system K-562 leukemia.
Assay [13] concerns MALME-3M melanoma.
Assay [14] relates to MDA-MB-231 breast.
For assay [15], the system named is RXF 393 renal.
In assay [16] the test system is SF-268 CNS.
Assay [17] concerns SF-295 CNS.
In assay [18] the test system is SF-539 CNS.
The subject of assay [19] is UACC-257 melanoma.
Assay [20] concerns M14 melanoma.

About 83,000 compounds went through this panel and 20% of them were active in at least one assay; those are over-represented in the sample as a whole.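 Growth was measured after 48 h exposure to one concentration of compound in 96-well plates. Values under 10 count as active.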 Unmarked numbers belong to inactive results. Active and inactive are the calls of the source.

`C=COC(=O)C(C)(C)C`: the growth in assay [1] is 102%; in assay [2] it was 109%; in assay [3], 104%; in [4] it was 104%; in assay [5], 104%; in [6], 71.7%. The growth in assay [7] was 93.7%; in [8], 105%; in [9] it was 96.2%; in [10], 104%; in assay [11], 110%; in assay [12], 103%. The growth was 95.5% in assay [13]; 113% in assay [14]; 105% in assay [15]; 103% in assay [16]; 93.1% in assay [17]; 102% in assay [18]. For the same molecule, the growth in [19] and in [20] was 107% throughout.
For the molecule `O=c1n(CC2CO2)c(=O)n(CC2CO2)n1CC1CO1` (stereo not given), the growth in assay [1] is 55.2%; in assay [2], 85.9%; in [3], 94%; in [4], 46%; in [5], 4.78% (active); in [6] it was 48.6%. Besides, the growth is 31.4% in [7]; 49.4% in assay [8]; 36.9% in assay [9]; 70.1% in assay [10]; 38.4% in assay [11]; 57.4% in assay [12]. Moreover, the growth in assay [13] is 107%; in assay [14] it was 110%; in assay [15] it was 80.2%; in assay [16] it was 53.5%; in [17] it was -10.3% (active); in assay [18], 18.8%. The results for the growth in [19] and in [20] were 86.6% and 48.1%, respectively.
Take `Cc1ccc(C)c(CN(C)C)c1O`: the growth is 102% in [1]; 97.6% in assay [2]; 108% in [3]; 97.4% in assay [4]; 102% in [5]; 88.1% in [6]. In addition, the growth in assay [7] is 111%; in assay [8] it was 106%; in assay [9], 107%; in [10], 113%; in [11], 108%; in [12], 119%. Further, the growth in [13] was 94.8%; in [14], 109%; in assay [15], 107%; in [16], 104%; in assay [17] it was 97.8%; in [18], 96.5%. Further, the growth in assay [19] and in [20] was 105% in each case.
In the case of `CCOC(=O)c1cc(Cl)c(O)c(Cl)c1`, the growth in assay [1] is 103%; in assay [2], 103%; in assay [3] it was 117%; in assay [4] it was 106%; in assay [5] it was 108%; in assay [6], 109%. Also, the growth in assay [7] was 103%; in assay [8], 100%; in assay [9] it was 107%; in assay [10], 99.6%; in assay [11] it was 104%; in assay [12], 121%. Further, the growth in assay [13] was 114%; in [14], 106%; in assay [15] it was 116%; in assay [16] it was 97.7%; in assay [17], 103%; in assay [18], 106%. Further, the growth in assay [19] was 109%; in assay [20], 105%.
Turning to `CC(C)OCC(CCl)OC(=O)Nc1ccccc1` (stereo not given), the growth in [1] was 93%; in [2], 100%; in [3] it was 99.4%; in [4], 104%; in assay [5], 105%; in [6] it was 89.5%. Further, the growth in [7] is 98.4%; in [8], 102%; in assay [9], 100%; in assay [10], 111%; in [11] it was 106%; in assay [12] it was 103%. Moreover, the growth in assay [13] was 92.7%; in [14], 94.8%; in assay [15] it was 113%; in [16] it was 101%; in assay [17] it was 108%; in assay [18] it was 98.1%. Besides, the values for the growth in assay [19] and in [20] were 102% and 107%, respectively.
Regarding `CCCCCCCCNC(=O)C(C)C`, the growth in assay [1] is 94.6%; in assay [2], 96.4%; in assay [3] it was 107%; in [4] it was 104%; in assay [5], 98.3%; in assay [6] it was 90%. The growth is 92.5% in [7]; 102% in assay [8]; 107% in assay [9]; 108% in assay [10]; 105% in [11]; 108% in [12]. Further, the growth in [13] is 106%; in assay [14], 109%; in assay [15], 93%; in assay [16], 104%; in assay [17], 100%; in assay [18], 96.9%. Moreover, the growth in assay [19] was 108%; in [20] it was 95.5%.
For the molecule `FC(F)(F)c1cc(NC2=NCCN=C(Nc3cc(C(F)(F)F)cc(C(F)(F)F)c3)SS2)cc(C(F)(F)F)c1`, the growth in [1] is 47.2%; in [2], 67.9%; in assay [3] it was 90.1%; in assay [4], 74.8%; in [5], 40%; in [6], 0.524% (active). Also, the growth is 13.1% in [7]; 49.1% in assay [8]; 70.6% in [9]; 49.1% in assay [10]; 66.6% in assay [11]; 28.8% in [12]. The growth in assay [13] was 37%; in [14], 73.2%; in [15], 77.6%; in [16], 74.2%; in assay [17] it was 52.6%; in [18] it was 81.3%. In addition, the growth is 64.4% in [19] and 82.1% in assay [20].
`Nc1ccn(C2OC(CO)C(O)C2F)c(=O)n1` (stereo not given): the growth in assay [1] was 83.7%; in assay [2], 101%; in [3] it was 107%; in [4], 63.5%; in assay [5] it was 70.1%; in assay [6], 78.3%. The growth in assay [7] was 51.4%; in [8], 68%; in assay [9], 79.9%; in [10], 65.1%; in [11], 89.4%; in [12], 83.7%. Besides, the growth in assay [13] is 73%; in assay [14] it was 89.2%; in assay [15] it was 100%; in [16], 86.3%; in assay [17], 98.6%; in assay [18] it was 92.2%. Further, the growth in assay [19] is 95.1%; in assay [20], 65.4%.
